Assay results taken from PubChem BioAssay (Tox21).
Inconclusive results are not listed. The source made the active and inactive calls. Unless noted, calls follow the shape of the full dose curve.

Key:
[1] = target: Peroxisome proliferator-activated receptor delta (Homo sapiens) (UniProt Q03181); assay: qHTS assay to identify small molecule agonists of the peroxisome proliferator-activated receptor delta (PPARd) signaling pathway (AID 743212)
Outline: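 Read-out: beta-lactamase FRET fluorescence after 2 h room-temperature incubation with LiveBLAzer B/G substrate. Cells were HEK293H carrying a UAS-bla reporter for PPARd, treated at 37 C with DMSO-dissolved compounds.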

[2] = qHTS assay to identify small molecule antagonists of the farnesoid-X-receptor (FXR) signaling pathway - cell viability counter screen (AID 743221; active = well fitted cell-killing curve with a large enough effect in the repeat runs, not every such curve was filed as active; also: nearly all actives have a fitted effect of over 50% in size)
Outline: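 HEK 293T FXR-bla cells, 5 h pre-incubation; compound + CDCA 50 uM final, 16 h, 37 C; beta-lactamase FRET read first, then CellTiter-Glo luminescence, 30 min RT.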

[3] = target: Vitamin D3 receptor (Homo sapiens) (UniProt P11473); assay: qHTS assay to identify small molecule agonists of the vitamin D receptor (VDR) signaling pathway (AID 743222)
Outline: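 Following 4 h attachment at 37C, VDR-bla cells (2,000 per well) received DMSO-dissolved compounds or controls. After 16 h incubation, LiveBLAzer B/G FRET substrate was added and fluorescence read 2 h later at room temperature.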

[4] = qHTS assay to identify small molecule agonists of the vitamin D receptor (VDR) signaling pathway - cell viability counter screen (AID 743224; active = well fitted curve in the direction sought with a large enough effect in the repeat runs; an effect the other way counts as inactive or inconclusive; also: series mostly up to about 63 µM; nearly all actives have a fitted effect of over 50% in size)
Outline: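 In parallel with the bla FRET readout, cytotoxicity toward VDR-bla cells after 16 h compound exposure was assessed by CellTiter-Glo, with luminescence recorded after a 30 min room-temperature incubation.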

[5] = qHTS assay to identify small molecule antagonists of the vitamin D receptor (VDR) signaling pathway - cell viability counter screen (AID 743225; active = well fitted curve in the direction sought with a large enough effect in the repeat runs; an effect the other way counts as inactive or inconclusive; also: nearly all actives have a fitted effect of over 50% in size)
Outline: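 Viability counter screen run in the same wells as the beta-lactamase reporter assay: HEK 293T VDR-UAS-bla cells, 16 h compound exposure at 37C with 3 nM (final) 1-alpha,25-dihydroxyvitamin D3. CellTiter-Glo luminescence, 30 min, room temperature.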

[6] = qHTS assay to identify small molecule agonists of the NFkB signaling pathway - cell viability counter screen (AID 1159515); also: series mostly up to about 61 µM; nearly all actives have a fitted effect of over 55% in size
Outline: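 Plate 2,000 NFkB-bla ME-180 cells/well; incubate overnight. Add compounds, 5 hr at 37 C. Add FRET substrate, 1.5 hr RT. Add CellTiter-Glo, 30 min RT; read luminescence.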

[7] = qHTS assay to identify small molecule agonists of the endoplasmic reticulum stress response signaling pathway (AID 1159516; active = well fitted activation curve with a large enough effect in the signal ratio in the repeat runs, not every such curve was filed as active; the % refers to the signal ratio)
Outline: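 Beta-lactamase expression from the ER stress response element in HeLa reporter cells is quantified with the LiveBLAzer B/G FRET substrate, read at 405 nm excitation after 2 hr at room temperature, following 5 hr compound treatment at 37 C.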

[8] = qHTS assay to identify small molecule agonists of the endoplasmic reticulum stress response signaling pathway - cell viability counter screen (AID 1159517); also: series mostly up to about 61 µM; nearly all actives have a fitted effect of over 50% in size
Outline: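 Steps: seed 1,500 ESRE-bla HeLa cells per well; incubate overnight at 37 C, 5% CO2; add compounds in DMSO for 5 hr; run FRET substrate 2 hr RT; add CellTiter-Glo, wait 30 min, read luminescence.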

[9] = qHTS assay to identify small molecule antagonists of the retinoid-related orphan receptor gamma (ROR-gamma) signaling pathway - cell viability counter screen (AID 1159520; active = well fitted curve in the direction sought with a large enough effect in the repeat runs; an effect the other way counts as inactive or inconclusive; also: nearly all actives have a fitted effect of over 50% in size)
Outline: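 Tet-on ROR gamma CHO cells were given compounds for 2 hr, then doxycycline hyclate at 1 uM final, and incubated 16 hr at 37 C. Viability was measured as ATP content by CellTiter-Glo luminescence.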

[10] = target: Nuclear receptor ROR-gamma (Homo sapiens) (UniProt P51449); assay: qHTS assay to identify small molecule antagonists of the retinoid-related orphan receptor gamma (ROR-gamma) signaling pathway (AID 1159521; active = well fitted curve in the direction sought with a large enough effect in the repeat runs; an effect the other way counts as inactive or inconclusive)
Outline: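 Luminescence readout (ONE-Glo, 30 min RT) after 16 h doxycycline induction; loss of signal scored as antagonism. CHO cells with TET-inducible RORγ and RORE-LUC reporter; compounds added 2 h before 1 uM final doxycycline.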

[11] = qHTS assay to identify small molecule agonists of the AP-1 signaling pathway - cell viability counter screen (AID 1159525); also: nearly all actives have a fitted effect of over 55% in size
Outline: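 Same-well cytotoxicity counter screen of the Tox21 10K library in ME-180 cells. The readout is ATP-dependent luminescence after 5 h compound treatment. Data are normalised to DMSO and tetra n-octyl ammonium bromide controls.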

[12] = qHTS assay to identify small molecule agonists of the AP-1 signaling pathway (AID 1159526)
[13] = target: Retinoic acid receptor RXR-alpha (Homo sapiens) (UniProt P19793); assay: qHTS assay to identify small molecule agonists of the RXR signaling pathway (AID 1159527); also: nearly all actives have a fitted effect of over 35% in size
Outline: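 Agonist mode; 9-cis retinoic acid positive control. HEK 293T UAS-bla reporter cells, 2% charcoal-stripped FBS, 16 hr compound exposure at 37 C/5% CO2. LiveBLAzer B/G FRET substrate 2 hr RT; ex 405, em 460/530 nm.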

[14] = qHTS assay to identify small molecule antagonists of the peroxisome proliferator-activated receptor delta (PPARd) signaling pathway - cell viability counter screen (AID 743213; active = well fitted curve in the direction sought with a large enough effect in the repeat runs; an effect the other way counts as inactive or inconclusive; also: nearly all actives have a fitted effect of over 50% in size)
Outline: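 HEK293H cells with the PPARd UAS-bla reporter, co-treated 17 h at 37 C with compounds and L165041 (300 nM final), were lysed with CellTiter-Glo. Luminescence indicated viable cell content.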

[15] = target: Bile acid receptor (Homo sapiens) (UniProt Q96RI1); assay: qHTS assay to identify small molecule antagonists of the farnesoid-X-receptor (FXR) signaling pathway (AID 743217; active = well fitted inhibition curve with a large enough effect in the signal ratio in the repeat runs, not every such curve was filed as active; the % refers to the signal ratio)
Outline: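 FRET fluorescence after 2 h room-temperature LiveBLAzer loading gives the readout. Prior step: FXR-bla HEK 293T cells, seeded and incubated 5 h, received test compounds plus 50 uM final CDCA for 16 h at 37 °C.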

[16] = qHTS assay to identify small molecule agonists of the farnesoid-X-receptor (FXR) signaling pathway - cell viability counter screen (AID 743218; active = well fitted curve in the direction sought with a large enough effect in the repeat runs; an effect the other way counts as inactive or inconclusive; also: nearly all actives have a fitted effect of over 45% in size)
Outline: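 Readout: CellTiter-Glo luminescence, 30 min RT, multiplexed after the FXR-bla FRET reading. HEK 293T FXR-UAS-bla cells received compound 5 h post-plating and were incubated 16 h at 37 C.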

[17] = target: Bile acid receptor (Homo sapiens) (UniProt Q96RI1); assay: qHTS assay to identify small molecule agonists of the farnesoid-X-receptor (FXR) signaling pathway (AID 743220; active = well fitted activation curve with a large enough effect in the signal ratio in the repeat runs, not every such curve was filed as active; the % refers to the signal ratio)
Outline: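 FXR-UAS-bla HEK 293T cells carrying a UAS-driven beta-lactamase reporter were plated for 5 h at 37C/5% CO2, then exposed to DMSO-dissolved Tox21 10K compounds for 16 h at 37C. A LiveBLAzer B/G FRET substrate was loaded for 2 h at room temperature before fluorescence reading.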

[18] = target: Vitamin D3 receptor (Homo sapiens) (UniProt P11473); assay: qHTS assay to identify small molecule antagonists of the vitamin D receptor (VDR) signaling pathway (AID 743223; active = well fitted inhibition curve with a large enough effect in the signal ratio in the repeat runs, not every such curve was filed as active; the % refers to the signal ratio)
Outline: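 Beta-lactamase reporter read-out: FRET substrate fluorescence after 2 h at room temperature, following 16 h exposure of VDR-bla cells to test compound plus 3 nM (final) 1alpha,25-dihydroxyvitamin D3 agonist at 37C.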

[19] = target: Peroxisome proliferator-activated receptor delta (Homo sapiens) (UniProt Q03181); assay: qHTS assay to identify small molecule antagonists of the peroxisome proliferator-activated receptor delta (PPARd) signaling pathway (AID 743215; active = well fitted inhibition curve with a large enough effect in the signal ratio in the repeat runs, not every such curve was filed as active; the % refers to the signal ratio;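 also: cells stimulated with agonist L165041 at 300 nM final during compound exposure; series mostly up to about 62 µM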)
Outline: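 Fluorescence from cleaved LiveBLAzer B/G FRET substrate (2 h, room temperature) reports PPARd-driven beta-lactamase in HEK293H UAS-bla cells. Cells had been treated 17 h at 37 C with compound plus 300 nM final L165041.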

[20] = qHTS assay to identify small molecule agonists of the RXR signaling pathway - cell viability counter screen (AID 1159529; active = well fitted curve in the direction sought with a large enough effect in the repeat runs; an effect the other way counts as inactive or inconclusive)
Outline: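 Luminescence from CellTiter-Glo (30 min, RT) measured viability in the same wells as the beta-lactamase reporter readout. Cells: GeneBLAzer RXR-alpha HEK 293T, 2% charcoal-stripped FBS. Compound exposure 16 hr, 37 C.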

Measured: Potency

Chain of Retinoic acid receptor RXR-alpha (Homo sapiens) (P19793 whole entry, looked up): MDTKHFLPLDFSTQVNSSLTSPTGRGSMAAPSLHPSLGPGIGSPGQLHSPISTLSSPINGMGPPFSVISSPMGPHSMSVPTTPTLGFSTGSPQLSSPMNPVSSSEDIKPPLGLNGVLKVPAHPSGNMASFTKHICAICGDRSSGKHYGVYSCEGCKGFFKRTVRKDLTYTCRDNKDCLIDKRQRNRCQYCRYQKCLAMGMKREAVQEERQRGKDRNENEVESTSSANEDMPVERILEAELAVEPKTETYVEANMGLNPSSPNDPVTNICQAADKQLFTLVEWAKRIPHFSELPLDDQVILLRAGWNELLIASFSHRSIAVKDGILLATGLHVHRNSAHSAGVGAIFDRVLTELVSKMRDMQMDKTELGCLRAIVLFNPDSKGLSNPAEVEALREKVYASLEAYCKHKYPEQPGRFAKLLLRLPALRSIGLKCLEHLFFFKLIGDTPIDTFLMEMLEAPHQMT
Chain of Vitamin D3 receptor (Homo sapiens) (P11473 whole entry, looked up): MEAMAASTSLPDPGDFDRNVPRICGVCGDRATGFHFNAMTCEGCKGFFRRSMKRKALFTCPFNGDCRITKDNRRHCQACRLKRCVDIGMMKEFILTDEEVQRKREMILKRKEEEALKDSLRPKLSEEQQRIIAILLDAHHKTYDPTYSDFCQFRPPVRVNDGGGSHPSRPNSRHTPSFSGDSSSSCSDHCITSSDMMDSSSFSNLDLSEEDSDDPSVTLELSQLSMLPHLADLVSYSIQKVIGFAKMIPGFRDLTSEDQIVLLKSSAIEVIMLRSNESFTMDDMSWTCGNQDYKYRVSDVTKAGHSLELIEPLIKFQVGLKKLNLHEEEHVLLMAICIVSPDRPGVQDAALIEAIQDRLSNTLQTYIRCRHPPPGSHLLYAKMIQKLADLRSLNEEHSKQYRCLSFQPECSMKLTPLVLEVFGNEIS
Chain of Peroxisome proliferator-activated receptor delta (Homo sapiens) (Q03181 whole entry, looked up): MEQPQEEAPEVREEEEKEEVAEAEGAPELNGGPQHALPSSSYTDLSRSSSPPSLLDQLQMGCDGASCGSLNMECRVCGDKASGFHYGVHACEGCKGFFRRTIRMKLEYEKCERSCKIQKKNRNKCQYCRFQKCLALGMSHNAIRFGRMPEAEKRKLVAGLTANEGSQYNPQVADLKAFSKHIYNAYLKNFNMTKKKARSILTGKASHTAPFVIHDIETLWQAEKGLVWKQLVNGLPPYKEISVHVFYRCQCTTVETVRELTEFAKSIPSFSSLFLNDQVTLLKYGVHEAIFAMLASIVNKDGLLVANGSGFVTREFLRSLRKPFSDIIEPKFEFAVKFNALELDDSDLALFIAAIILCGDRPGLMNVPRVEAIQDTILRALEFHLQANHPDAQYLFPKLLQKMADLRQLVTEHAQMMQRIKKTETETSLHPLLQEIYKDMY
Chain of Bile acid receptor (Homo sapiens) (Q96RI1 whole entry, looked up): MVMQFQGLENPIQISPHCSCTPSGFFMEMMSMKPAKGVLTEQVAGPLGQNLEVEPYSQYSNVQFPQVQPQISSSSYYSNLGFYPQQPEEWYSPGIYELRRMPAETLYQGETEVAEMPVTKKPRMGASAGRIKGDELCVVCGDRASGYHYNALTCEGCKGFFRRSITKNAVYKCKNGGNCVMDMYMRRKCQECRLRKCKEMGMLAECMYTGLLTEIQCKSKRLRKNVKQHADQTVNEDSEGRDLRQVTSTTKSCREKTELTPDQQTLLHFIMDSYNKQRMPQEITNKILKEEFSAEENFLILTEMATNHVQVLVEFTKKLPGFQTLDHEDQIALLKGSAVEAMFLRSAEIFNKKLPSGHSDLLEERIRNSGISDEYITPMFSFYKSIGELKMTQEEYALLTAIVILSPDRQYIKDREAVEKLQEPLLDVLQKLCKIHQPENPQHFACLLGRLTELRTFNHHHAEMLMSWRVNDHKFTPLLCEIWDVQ

C1CCC2(CCCCO2)OC1
not listed: [14] | [15] | [16] | [17] | [18] | [19] | [20]
inactive: all other assays above

Cc1nc(C2CCCCC2)c(-c2ccc(S(N)(=O)=O)c(F)c2)o1
not listed: [1] | [19] | [20]
inactive: all other assays above

CNCCO
not listed: [3] | [4] | [14] | [16] | [18] | [19] | [20]
inactive: all other assays above

CCCCOCCOC(=O)COc1cc(Cl)c(Cl)cc1Cl
not listed: [4] | [13] | [15] | [17]
inactive: all other assays above

OCCc1ccccn1
not listed: [4] | [5] | [13] | [15] | [17] | [19]
inactive: all other assays above

Clc1cc(Cl)c(Cl)nc1Cl
not listed: [1] | [4] | [20]
inactive: all other assays above

O=C1NC(=O)C2CC=CCC12 (stereo not drawn)
not listed: [1] | [19] | [20]
inactive: all other assays above

CCCCc1ccc2c(n1)[C@@H](c1ccc(OC)cc1C[C@H](C)C(=O)O)[C@H](C(=O)O)[C@H]2c1ccc2c(c1)OCO2
not listed: [1] | [4] | [19] | [20]
inactive: all other assays above

Cc1ccc(C(=O)c2ccc(CC(=O)O)n2C)cc1
not listed: [1] | [3] | [14] | [15] | [17] | [19] | [20]
inactive: all other assays above

COc1ccc2cc1Oc1cc3c(cc1OC)CC[N+](C)(C)[C@H]3Cc1ccc(cc1)Oc1c(OC)c(OC)cc3c1[C@@H](C2)[N+](C)(C)CC3
not listed: [9] | [14] | [15] | [17]
inactive: all other assays above

NC(=O)N1c2ccccc2CC(=O)c2ccccc21
not listed: [9] | [15] | [17] | [18]
inactive: all other assays above

CCC(C)(CN(C)C)OC(=O)c1ccccc1 (stereo not drawn)
not listed: [1] | [9] | [15] | [16] | [17] | [18] | [19]
inactive: all other assays above

CN1CCC(=C2c3ccccc3CCc3cccnc32)CC1
not listed: [9] | [15] | [17] | [19]
inactive: all other assays above

CCO[Si](OCC)(OCC)c1ccccc1
not listed: [1] | [9] | [13] | [19] | [20]
inactive: all other assays above

CCN1CCOCC1
not listed: [13] | [16] | [19] | [20]
inactive: all other assays above
